{
  "source": "paper PMC12136788",
  "binders": {"B1": {"name": "chr18:47247233:47247234:+_ENSMUSG00000042705_ENSMUST00000049388|mus_hu|motif|central (ssRNA)", "RNA": "GGGAGUUCUACAGUCCGACGAUCUUGUAUAUGGCUAUUUUCUUAAUUUUAUUCAUGUAAUUACCAAAGCUCUGUAUUCGGCGGAGGUACACAUCUUAUCUUGUAUCCAUGGACGCUCCUUGAUACAUUAUGGUAUCAUCCAGCCAACAGAGGAUUGAGCAUCA"}, "B2": {"name": "chr1:178670160:178670161:-_ENSMUSG00000057335_ENSMUST00000057037|mus_mus|FALSE|FALSE (ssRNA)", "RNA": "GGGAGUUCUACAGUCCGACGAUCCUGAGGCCUCGAGUCAACAGACCGACCGUUGUUUCCUUCUGGUGUUUUAGAAUGAACUAAUGGAGGUAUCUUUCGGAAGUUGAGACUUUCAUCAAAAACACGAUCAACCAACUCUUCUCUCAACAGAGGAUUGAGCAUCA"}, "B3": {"name": "98562344_98563384_6126_CDS_ENSG00000196367_ENST00000456197|human|control|control (ssRNA)", "RNA": "GGGAGUUCUACAGUCCGACGAUCCCAUGCUCAUCACUGCCAGGCGCGUCUUCACCAGCUCCAGACUCAGCAUCACCAGCUCGCUUGUACCUGAGGUGGCUUCGGUGCUUCCUGACGCUGCCUGAGGGUUUAAAUGCUCCCGGACAACAGAGGAUUGAGCAUCA"}, "B4": {"name": "33247490_33252972_1089_CDS_ENSG00000083642_ENST00000315596|human|control|control (ssRNA)", "RNA": "GGGAGUUCUACAGUCCGACGAUCCCUGCCCAAGUAGCACUGCCAAAGUGGCUUGUUUUGAGAAGCCAAUUCUGAAUCCUUUGCCCCAAACAUUUUUGCCAGUAGUUUAACAACUUGUAGGCGCUCCUCAUUAUCAUUGCUCUUCAACAGAGGAUUGAGCAUCA"}, "B5": {"name": "chr12:39756943:39756944:-_ENSG00000139116_ENST00000544797|hu_mus|hu_hu_hu_mus_False|1_18 (ssRNA)", "RNA": "GGGAGUUCUACAGUCCGACGAUCGGUUUGGCUGUUACCCCCAAGGGAAUCCUGCAAGAGUCUUGUCAGCUUAGAGUCUCUGUAAGGGACAUGGGUGGCUCUCUUGCUCUUGUCCCCCAAGGCACUUAUUACAUUCCCAAGUGCCAACAGAGGAUUGAGCAUCA"}, "B6": {"name": "chr2:224824363:224824364:+_ENSG00000135900_ENST00000258383|hu_mus|FALSE|FALSE (ssRNA)", "RNA": "GGGAGUUCUACAGUCCGACGAUCAGCUUCUUUCUCUAUGCCAAGGCUCUGACGUUUCGCCUCUUCGCUUUUGAUGUAGCAGCUAUUGAUAAAUGCAGUUUUGAGAAGGUCCAACGAAAAGGUUUCUUGUAAGCGAGAUCCAAACAACAGAGGAUUGAGCAUCA"}, "B7": {"name": "64079182_64079302_4442_3pUTR_ENSMUSG00000025959_ENSMUST00000114086|mouse|control|control (ssRNA)", "RNA": "GGGAGUUCUACAGUCCGACGAUCCCCACAGCCAACAAAGGACUCUGAAGCAAGCAAGCACCAUCAUGGUAUCUCAGUGCGCCCUGCUCCAAGAGAGAUCAGGAGCAGAUCACAAAGACCUCACUGAUACAAAAGAGAAAUUACCAACAGAGGAUUGAGCAUCA"}, "B8": {"name": "chr8:104081237:104081238:+_ENSG00000155097_ENST00000518738|hu_mus|motif|central (ssRNA)", "RNA": "GGGAGUUCUACAGUCCGACGAUCAACACACAGAAUUAUGCAUACCAUGAUAUCAAGGAGGAAAAUACCUCUUUAAAUAAACGGUUCGGUUUAUAAAUAAACUCUGAUUUUUUUCAGUACACAUUUACAGACCUGAUCAAUAAACAACAGAGGAUUGAGCAUCA"}, "B9": {"name": "chrX:12193597:12193598:+_ENSMUSG00000031007_ENSMUST00000033313|mus_mus|motif|central (ssRNA)", "RNA": "GGGAGUUCUACAGUCCGACGAUCACAAAGCUAGUCUCUUCUGAAAUCAACAUAGUAUUUUUAAUAAUUUUAAUAUCUCGGCGGAACCACACGGAUCACCAAACUUGCAGAAGAGAUUAAAAACAGCUAGCUUGCUAGUCAUAUCAACAGAGGAUUGAGCAUCA"}, "B10": {"name": "chr4:136876768:136876769:-_ENSMUSG00000006699_ENSMUST00000051477|mus_hu|FALSE|FALSE (ssRNA)", "RNA": "GGGAGUUCUACAGUCCGACGAUCAAAAAAAAAAAAAAACACACACACACAAAAAUUUUUUUUUUGAAACAACAAAAAAAAAUAGUACUAAUCACUUUUCUGACAAUACAAUUACUCAAAAUUAACUAGUACUGGGAGGGGGAACAACAGAGGAUUGAGCAUCA"}, "B11": {"name": "chr10:111893599:111893600:+_ENSG00000148700_ENST00000277900|hu_hu|FALSE|FALSE (ssRNA)", "RNA": "GGGAGUUCUACAGUCCGACGAUCAUUCAGACAGAUAGCUGUUUAUGGUGAAUUAUAAUAAUACUUCAUGAGGGCAGAGCUAAUUAAAACUAGUAAUUGCUUAAAAUUCAAAGCCAUUUCUGGACAUAUAAAAUGAGAGAUGAACAACAGAGGAUUGAGCAUCA"}, "B12": {"name": "94906243_94906363_1931_3pUTR_ENSG00000149212_ENST00000536441|human|control|control (ssRNA)", "RNA": "GGGAGUUCUACAGUCCGACGAUCAAAUAAAACACAUCAUUGCACAUUACAGCCGCAAAAAACAAAAAAAAAAAAACAAACGGCUAAACUUUGACACUAGAGAACUGAAUAAUUUUUGAUGCUAUAUCACAAAUAGCUUCAAUGCAACAGAGGAUUGAGCAUCA"}, "B13": {"name": "chr10:111893621:111893622:+_ENSG00000148700_ENST00000277900|hu_hu|motif|central (ssRNA)", "RNA": "GGGAGUUCUACAGUCCGACGAUCUAAUUCAGACAGAUAGCUGUUUAUGGUGAAUUAUAAUAAUACUUCAUGAGGGCAGAGCGGAUUAAAACUAGUAAUUGCUUAAAAUUCAAAGCCAUUUCUGGACAUAUAAAAUGAGAGAUGCAACAGAGGAUUGAGCAUCA"}, "B14": {"name": "chr1:82457952:82457953:+_ENSG00000117114_ENST00000335786|hu_mus|motif|central (ssRNA)", "RNA": "GGGAGUUCUACAGUCCGACGAUCAGCUUUGCUGAAACAAUUUACAUGUCAUUAGAACUUUACCAUAAAAUAAAUUAAUUACGGAAUAUAGCCAGAAGGAAUAUGGAAGAGUAAUAUUUCUGUUUUAUUUUAUUUUUAUUUUAUCAACAGAGGAUUGAGCAUCA"}, "B15": {"name": "23644147_23644267_867_3pUTR_ENSMUSG00000028986_ENSMUST00000030841|mouse|control|control (ssRNA)", "RNA": "GGGAGUUCUACAGUCCGACGAUCUUGAAUAAGUGGUUCAGCUUGUACUGUUUUACUUAGGAAAUUCUUCGAUAUAAGAGGAAACCUGACUUUAGCAAGGAUAUCAACCAUGAAUGGCUGGCGGUUAGGCUCAUCAUAUUUCAACAACAGAGGAUUGAGCAUCA"}, "B16": {"name": "chr2:25965407:25965408:-_ENSG00000143970_ENST00000336112|hu_mus|motif|central (ssRNA)", "RNA": "GGGAGUUCUACAGUCCGACGAUCAUGUGCUGCCGGAAUAAAAUCUCUAGGCAGGCUCUUUUCAUCAGAUGCUUGGCCUCGGGAGAAUAUGUAAUUCUCCUGGCCUAAAGUGGUUUGCUCACUCACUGGUGCCUCAGUCUUACCCAACAGAGGAUUGAGCAUCA"}, "B17": {"name": "82834861_82834981_3494_CDS_ENSG00000038427_ENST00000343200|human|control|control (ssRNA)", "RNA": "GGGAGUUCUACAGUCCGACGAUCUUCAUUGACAGUACCCACUUCUCCCAAUCCUUCGUCGAUAAUGGAGGAAGCUGUACCAGAAAACUUUUGCACAGCACUGGGAAGCACUGGAACAACAGAGCUGCUGACUGUGACCAGUUGCAACAGAGGAUUGAGCAUCA"}, "B18": {"name": "chr14:70842435:70842436:-_ENSG00000213463_ENST00000256366|hu_hu|motif|central (ssRNA)", "RNA": "GGGAGUUCUACAGUCCGACGAUCCUGCACCUGUAACCUGUGCUGCACUCUCAGAGACACAGCAUAGCCUGCAUUACGAAAGAGGUCGGCAGCAUCCUGGUGCAGCAGGUUCUUUAGGUCUUGGCCAUUUACCGAAAGGAUCUUCAACAGAGGAUUGAGCAUCA"}, "B19": {"name": "chr6:13622506:13622507:-_ENSG00000010017_ENST00000011619|hu_mus|FALSE|FALSE (ssRNA)", "RNA": "GGGAGUUCUACAGUCCGACGAUCAGGAAGCAAUGUAAAGCGACAAAAACCUGUCCCCAGUACAUAAUUAAAAAAAAAUCUAAAUUUCAAAUCAGCAGAGCCGGUCUACUUCCAUGUUGACUGUUUGCCACAAUGUGAGUGUGACAACAGAGGAUUGAGCAUCA"}, "B20": {"name": "chr10:111893621:111893622:+_ENSG00000148700_ENST00000277900|hu_hu|FALSE|FALSE (ssRNA)", "RNA": "B13 RNA with G82U, G83A"}, "B21": {"name": "chr1:109605286:109605287:-_ENSG00000197780_ENST00000461096|hu_mus|hu_hu_hu_mus_True|8_88 (ssRNA)", "RNA": "GGGAGUUCUACAGUCCGACGAUCAAGUUUCAGAGUAACAUUCAGUAUACUUAAAUCAUGCAAUUAUCCUUAUUAUAAGCUAAGCAGAAUAAUAAUUUAAUACCGUAAGUGAACUACACACAAAGCCGUGUAUUCAGAAAUGGUCAACAGAGGAUUGAGCAUCA"}, "B22": {"name": "chr18:56900473:56900474:+_ENSMUSG00000024590_ENSMUST00000025486|mus_mus|FALSE|FALSE (ssRNA)", "RNA": "GGGAGUUCUACAGUCCGACGAUCAACAUCUAUCUCUUCAAUGCACACGUUCCCCGUGGCUGAGGCAGAGUGGGAAAUGCUAACACUGCUGCUCGCCUCCGACUCCUCCACAUCAACUCUCUUCCGCUUUCCUCUGGUGGUGCGCAACAGAGGAUUGAGCAUCA"}},
  "note": "Substitutions are numbered along the chain they refer to. The full ranking holds about 24,000 sequences; the median of “enrichment r” is about 0.99, and the highest 2% start at about 3.7. Many of the other results were omitted from the sample, so the highest values are more common in it than they were.",
  "data": [
    {"target": "T1, UNK ZnF1-3 (human, UniProt Q9C0B0 31-174)", "T1 sequence": "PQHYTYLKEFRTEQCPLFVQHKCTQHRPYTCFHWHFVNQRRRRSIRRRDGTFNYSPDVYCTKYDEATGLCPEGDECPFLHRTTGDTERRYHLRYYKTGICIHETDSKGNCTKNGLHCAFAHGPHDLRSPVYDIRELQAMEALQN", "assay": "nsRBNS (natural sequence RNA bind-n-seq); RBNS binding buffer (assumed for nsRBNS): 25 mM Tris pH 7.5, 150 mM KCl, 3 mM MgCl2, 0.01% Triton X-100, 500 ug/ml BSA, 20 U/ml SUPERase-In, 4 C; UNK is unkempt and MSI1 is Musashi-1; names of the RNAs are library labels; protein concentration not given here; high values mean tight binding", "units": {"binding signal": "enrichment R"}, "values": [
      {"binder": "B1", "binding signal": 1.03},
      {"binder": "B2", "binding signal": 1},
      {"binder": "B3", "binding signal": 0.681},
      {"binder": "B4", "binding signal": 0.879},
      {"binder": "B5", "binding signal": 0.497},
      {"binder": "B6", "binding signal": 1},
      {"binder": "B7", "binding signal": 1.03},
      {"binder": "B8", "binding signal": 0.25},
      {"binder": "B9", "binding signal": 1.81},
      {"binder": "B10", "binding signal": 3.42},
      {"binder": "B11", "binding signal": 4.42},
      {"binder": "B12", "binding signal": 6.07},
      {"binder": "B13", "binding signal": 4.04},
      {"binder": "B14", "binding signal": 3.79},
      {"binder": "B15", "binding signal": 0.91},
      {"binder": "B16", "binding signal": 0.714},
      {"binder": "B17", "binding signal": 0.912},
      {"binder": "B18", "binding signal": 0.468},
      {"binder": "B19", "binding signal": 2.67},
      {"binder": "B20", "binding signal": 5.27},
      {"binder": "B21", "binding signal": 0.504},
      {"binder": "B22", "binding signal": 1.08}
    ]}
  ]
}
